Measurements published in the supplement of paper PMC8285479.
Where a name gives a salt, the structure may show the parent alone. ± gives the standard deviation of the averaged measurements. The full ranking holds about 1,900 compounds; the median of “normalised cell viability (NPI; 0 = phenylarsine oxide control, 1 = DMSO control)” is about 1, and the lowest 2% start at about 0.039. The sample holds the lowest values, similar compounds and a random draw of the others, so the mix is not that of the screen.

Test system: NCI-H1944
Assay: normalised cell viability (NPI; 0 = phenylarsine oxide control, 1 = DMSO control) (fraction of DMSO control); NCI-H1944 is a non-small cell lung cancer line; higher = more viable cells (less compound toxicity)
Details: 6 days
[1] = glucocorticoid arm: hydrocortisone 2.75 uM co-treatment, compound 1 µM
[2] = glucocorticoid arm: hydrocortisone 2.75 uM co-treatment, compound 5 µM
[3] = glucocorticoid arm: hydrocortisone 2.75 uM pre-treated 2 days and continued, compound 1 µM
[4] = glucocorticoid arm: hydrocortisone 2.75 uM pre-treated 2 days and continued, compound 5 µM
[5] = glucocorticoid arm: vehicle, compound 1 µM
[6] = glucocorticoid arm: vehicle, compound 5 µM
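Further: CTB read-out in 384-well plates, triplicate wells, NPI normalised per plate against 1 µM phenylarsine oxide (0) and 0.1% DMSO (1) controls.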

Structure (SMILES) | normalised cell viability [1] | normalised cell viability [2] | normalised cell viability [3] | normalised cell viability [4] | normalised cell viability [5] | normalised cell viability [6]
CCN(CC)Cc1ccc2cc(COC(=O)Nc3ccc(C(=O)NO)cc3)ccc2c1 [Givinostat (ITF2357)] | 0.726 ± 0.049 | 0.00151 ± 0.0022 | 1 ± 0.018 | 0.0193 ± 0.0045 | 0.139 ± 0.006 | 0.000221 ± 0.0011
CCN(CC)CCNC(=O)c1ccc(NC(C)=O)cc1 [N-Acetylprocainamide hydrochloride] | 0.9787 ± 0.0049 | 0.974 ± 0.0099 | 0.9943 ± 0.0067 | 0.977 ± 0.027 | 0.9883 ± 0.0038 | 0.9807 ± 0.0087
COc1ccc(Cn2ccc3ccc(C(=O)NO)cc32)cc1 | 0.959 ± 0.041 | 1.01 ± 0.029 | 0.923 ± 0.12 | 1.04 ± 0.04 | 0.9977 ± 0.004 | 1.002 ± 0.0076
O=C(/C=C/c1ccc2ccccc2n1)c1ccncc1 | 1.01 ± 0.013 | 1.067 ± 0.0058 | 1.02 ± 0.01 | 1.02 ± 0.015 | 1.01 | 1.01 ± 0.01
NC(Cc1cccc(-c2ccccc2CP(=O)(O)O)c1)C(=O)O (stereo not drawn) [Phenylbenzene-omega-phosphono-alpha-amino acid] | 0.9963 ± 0.0055 | 1.1 ± 0.021 | 1.06 ± 0.087 | 1.04 ± 0.021 | 1.017 ± 0.0058 | 1.03 ± 0.01
Cc1ccc(S(=O)(=O)C=CC#N)cc1 | 0.979 ± 0.013 | 0.976 ± 0.0056 | 0.9813 ± 0.0023 | 0.997 ± 0.023 | 0.988 ± 0.011 | 0.688 ± 0.081
CC(C)(C)c1ccc(S(=O)(=O)/C=C/C#N)cc1 | 0.9913 ± 0.008 | 0.41 ± 0.055 | 0.9847 ± 0.007 | 0.9755 ± 0.0021 | 0.972 ± 0.0092 | 0.00936 ± 0.004
CC(/C=C/c1cccc(Oc2ccc(F)cc2)c1)N(O)C(N)=O (stereo unspecified) | 1.017 ± 0.0058 | 1.07 ± 0.01 | 1.01 ± 0.011 | 1.06 ± 0.014 | 1.02 ± 0.015 | 1.023 ± 0.0058
O=C(O)[C@@H]1C[C@H](C(=O)O)N1 [cis-Azetidine-2,4-dicarboxylic acid] | 0.992 ± 0.0044 | 0.97 ± 0.015 | 0.997 ± 0.012 | 1 | 0.9863 ± 0.0029 | 0.976 ± 0.011
OC[C@H]1NC[C@H](O)[C@@H](O)[C@@H]1O [1-Deoxynojirimycin hydrochloride] | 1.01 ± 0.011 | 0.984 ± 0.025 | 0.995 ± 0.015 | 0.969 ± 0.0066 | 1.003 ± 0.0058 | 0.991 ± 0.013
CN(C)CCC(c1ccc(Cl)cc1)c1ccccn1 (racemic) [(±)-Chlorpheniramine maleate] | 0.9833 ± 0.0025 | 0.985 ± 0.018 | 0.9843 ± 0.0078 | 0.991 ± 0.028 | 0.9727 ± 0.0021 | 0.987 ± 0.0069
OC[C@H]1NC[C@@H](O)[C@@H]1O [1,4-Dideoxy-1,4-imino-D-arabinitol] | 0.9993 ± 0.0011 | 0.9807 ± 0.0015 | 0.997 ± 0.014 | 0.976 ± 0.027 | 1.002 ± 0.007 | 0.992 ± 0.012
COc1ccc(-c2ccc3ncc4c(c3c2)n(-c2ccc(N3CCNCC3)c(C(F)(F)F)c2)c(=O)n4C)cn1 | 0.00163 ± 0.00092 | 0.000434 ± 0.00018 | 0.25 ± 0.021 | 0.0016 ± 0.00014 | 0.000974 ± 0.00058 | 0.000275 ± 0.00038
Cn1c(=O)n(-c2ccc(C(C)(C)C#N)cc2)c2c3cc(-c4cnc5ccccc5c4)ccc3ncc21 | 0.421 ± 0.017 | 0.496 ± 0.04 | 0.629 ± 0.0076 | 0.633 ± 0.071 | 0.255 ± 0.013 | 0.408 ± 0.047
c1ccc(C2CN3CCSC3=N2)cc1 (single isomer, unassigned; (-)) [(-)-Tetramisole hydrochloride] | 1.017 ± 0.0058 | 1.01 ± 0.015 | 1.02 ± 0.015 | 1.02 ± 0.015 | 1.02 | 1.02 ± 0.015
O=Nc1c(-c2c(O)[nH]c3cc(Br)ccc23)[nH]c2ccccc12 | 1.15 ± 0.01 | 1.24 ± 0.032 | 1.127 ± 0.011 | 1.16 ± 0.031 | 1.04 ± 0.01 | 1.07 ± 0.01
CCN1CCN(Cc2ccc(Nc3ncc(F)c(-c4cc(F)c5nc(C)n(C(C)C)c5c4)n3)nc2)CC1 | 0.493 ± 0.041 | 0.312 ± 0.06 | 0.528 ± 0.03 | 0.599 ± 0.14 | 0.252 ± 0.028 | 0.000109 ± 0.00093
N=C(NC(=O)c1nc(Cl)c(N)nc1N)Nc1ccccc1 [Phenamil methanesulfonate] | 1.01 ± 0.011 | 1.04 ± 0.025 | 0.894 ± 0.22 | 1.06 ± 0.025 | 1.007 ± 0.0058 | 0.9977 ± 0.004
CCCCOc1c(C(=O)c2c(F)cc(C)cc2F)c[nH]c2nncc1-2 | 0.91 ± 0.018 | 0.988 ± 0.017 | 0.9857 ± 0.0032 | 1.02 ± 0.022 | 0.561 ± 0.04 | 0.861 ± 0.018
CN(C)CCCn1cc(C2=C(c3c[nH]c4ccccc34)C(=O)NC2=O)c2ccccc21 | 0.992 ± 0.017 | 1.06 ± 0.011 | 1.01 ± 0.02 | 1.01 ± 0.059 | 1.03 ± 0.011 | 1.05
Cn1cc(C2=C(c3cn(CCCSC(=N)N)c4ccccc34)C(=O)NC2=O)c2ccccc21 [Ro 31-8220 Mesylate] | 0.998 ± 0.013 | 0.125 ± 0.013 | 0.973 ± 0.036 | 0.297 ± 0.087 | 1.013 ± 0.0058 | 0.0242 ± 0.0022
O=Nc1ccc2oc(=O)ccc2c1 [6-Nitroso-1,2-benzopyrone] | 1.02 ± 0.01 | 1.02 ± 0.015 | 1.027 ± 0.0058 | 0.857 ± 0.29 | 1.013 ± 0.0058 | 1.02 ± 0.01
CN(C)CCC(c1ccc(Br)cc1)c1ccccn1 (single isomer, unassigned; (+)) [(+)-Brompheniramine maleate] | 1.01 ± 0.017 | 1.023 ± 0.0058 | 1.05 ± 0.04 | 1.03 ± 0.021 | 1.006 ± 0.0069 | 1.02 ± 0.011
Nc1ncnc2c1ncn2[C@@H]1O[C@H](COP(=O)(O)CP(=O)(O)OP(=O)([O-])O)[C@@H](O)[C@H]1O.[Li+] [alpha,beta-Methylene adenosine 5'-triphosphate lithium salt] | 1.02 ± 0.011 | 1 ± 0.036 | 1.01 ± 0.014 | 0.992 ± 0.013 | 1.005 ± 0.0081 | 1.02 ± 0.021
Cc1nc(N=Nc2cc(S(=O)(=O)O)c3cc([N+](=O)[O-])cc(S(=O)(=O)O)c3c2)c(COP(=O)(O)O)c(C=O)c1O [PPNDS tetrasodium] | 1.001 ± 0.0085 | 1.01 ± 0.037 | 1.013 ± 0.0058 | 0.857 ± 0.27 | 0.9973 ± 0.0021 | 0.999 ± 0.0098
CC(NC(=O)C(O)c1cc(F)cc(F)c1)C(=O)NC1C(=O)N(C)c2ccccc2-c2ccccc21 (stereo unspecified) | 0.973 ± 0.013 | 0.995 ± 0.017 | 0.977 ± 0.015 | 1.007 ± 0.0058 | 0.9893 ± 0.0038 | 0.9993 ± 0.0011
